Inconclusive results are not listed. Entries that show only a call come without a potency. The source made the active and inactive calls. The call rests on the fitted dose curve; in most records, active means well fitted cell-killing curve with a large enough effect; inconclusive means small, poorly fitted or top-dose-only effect, or effect the other way; inactive means no such curve, though single readings can be large or run the other way.
Assay: Quantitative High-Throughput drug screen in 47 multiple myeloma cell lines against the NCATS MIPE library collection: OCIMY1_PLB cell viability assay (AID 1918979); further: nearly all actives have a fitted effect of over 35% in size
Settings: OCI-MY1 myeloma viability, CellTiter-Glo ATP, 48 h; series mostly up to 45.8 µM
In short: (§1)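 500 cells/well; MIPE 4.0 drugs pin-transferred; 48 h, 37C, 5% CO2. CellTiter-Glo, 5 min RT, luminescence. Controls: DMSO 100%, media 0%.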

| Structure (SMILES) | Potency |
| --- | --- |
| CN1CCN2c3ncccc3Cc3ccccc3C2C1 (configuration not stated) | inactive |
| CS(=O)(=O)c1ccc(C2=C(c3ccccc3)C(=O)OC2)cc1 | inactive |
| CC=C1C2C=C(C)CC1(N)c1ccc(=O)[nH]c1C2 (configuration not stated) | inactive |
| COc1ccc(-c2cc(=O)c3c(O)cc(O[C@@H]4O[C@H](CO[C@@H]5O[C@@H](C)[C@H](O)[C@@H](O)[C@@H]5O)[C@@H](O)[C@H](O)[C@@H]4O)cc3o2)cc1O | inactive |
| CON(C)C(=O)N1N=C(c2cc(F)ccc2F)S[C@]1(CCCN)c1ccccc1 | inactive |
| CC(=O)N1CCN(c2ccc(OCc3nn(C)c(C)c3-c3cccc4c(CCCOc5cc(C)c(Cl)c(C)c5)c(C(=O)O)n(Cc5cccnc5)c34)cc2)CC1 | inactive |
| CCOC(=O)[C@H](CCc1ccccc1)N[C@@H](C)C(=O)N1CCCC1C(=O)O (some centres not stated) | inactive |
| CC(C)CN(C[C@H](O)[C@H](Cc1ccccc1)NC(=O)O[C@H]1CCOC1)S(=O)(=O)c1ccc(N)cc1 | inactive |
| O=c1[nH]c(=O)n([C@H]2C[C@@H](O)[C@@H](CO)O2)cc1I | inactive |
| Cc1cn([C@@H]2C[C@@H](O)[C@H](CO)O2)c(=O)[nH]c1=O | inactive |
| CC1CNc2c(cccc2S(=O)(=O)N[C@@H](CCCN=C(N)N)C(=O)N2CC[C@@H](C)C[C@@H]2C(=O)O)C1 (some centres not stated) | inactive |
| C[C@@H]1C[C@H]2[C@@H]3CCC4=CC(=O)C=C[C@]4(C)[C@@]3(F)[C@@H](O)C[C@]2(C)[C@@]1(O)C(=O)CO | inactive |
| CCC(c1ccc(O)cc1)C(CC)c1ccc(O)cc1 (configuration not stated) | inactive |
| COC(=O)[C@H](c1ccccc1Cl)N1CCc2sccc2C1 | inactive |
| C=C1c2cccc(O)c2C(O)=C2C(=O)[C@@]3(O)C(O)=C(C(N)=O)C(=O)[C@@H](N(C)C)[C@@H]3[C@@H](O)[C@H]12 | inactive |
| CC1=C(C(=O)Nc2cc3cn[nH]c3cc2F)C(c2ccc(C(F)(F)F)cc2)CC(=O)N1 (configuration not stated) | inactive |
| O=C(O)c1ccc(O)c2ncc(N3CCOCC3)cc12 | inactive |

Assay: Quantitative High-Throughput drug screen in 47 multiple myeloma cell lines against the NCATS MIPE library collection: MM1S_ATCC cell viability assay (AID 1918980); further: nearly all actives have a fitted effect of over 45% in size; further: potency means the concentration at half of the fitted maximal effect
Settings: MM1S myeloma viability, CellTiter-Glo ATP luminescence, 48 h; series mostly up to 45.8 µM
In short: as §1

| Structure (SMILES) | Potency |
| --- | --- |
| COc1cc2ncnc(Nc3cc(Br)c(O)c(Br)c3)c2cc1OC | 0.0026 µM (active) |
| CC=C1C2C=C(C)CC1(N)c1ccc(=O)[nH]c1C2 (configuration not stated) | inactive |
| COc1ccc(-c2cc(=O)c3c(O)cc(O[C@@H]4O[C@H](CO[C@@H]5O[C@@H](C)[C@H](O)[C@@H](O)[C@@H]5O)[C@@H](O)[C@H](O)[C@@H]4O)cc3o2)cc1O | 18.7 µM (active) |
| Cc1nc2c([nH]1)CCN(C(=O)c1ccc(NC(=O)c3ccccc3-c3ccccc3)cc1)c1ccccc1-2 | inactive |
| COc1c(C)c2c(c(O)c1CC=C(C)CCC(=O)OCCN1CCOCC1)C(=O)OC2 | 6.62 µM (active) |
| O=C(CC12CC3CC(CC(C3)C1)C2)Nc1cccc2nc(NCCNCCO)ccc12 | 8.33 µM (active) |
| CC(=O)N1CCN(c2ccc(OCc3nn(C)c(C)c3-c3cccc4c(CCCOc5cc(C)c(Cl)c(C)c5)c(C(=O)O)n(Cc5cccnc5)c34)cc2)CC1 | 14.8 µM (active) |
| CC(C)CN(C[C@H](O)[C@H](Cc1ccccc1)NC(=O)O[C@H]1CCOC1)S(=O)(=O)c1ccc(N)cc1 | 16.6 µM (active) |
| Cc1ccc2c(c1)c1c(n2CCc2ccc(C)nc2)CCN(C)C1 | inactive |
| CC1CNc2c(cccc2S(=O)(=O)N[C@@H](CCCN=C(N)N)C(=O)N2CC[C@@H](C)C[C@@H]2C(=O)O)C1 (some centres not stated) | 7.43 µM (active) |
| O=C(c1ccc(F)c(F)c1Nc1ccc(I)cc1F)N1CC(O)([C@H]2CCCCN2)C1 | 18.7 µM (active) |
| CCc1cc(-c2n[nH]c(C)c2-c2ccc3c(c2)OCCO3)c(O)cc1O | 8.33 µM (active) |
| NCc1c[nH]c(=S)n1[C@H]1CCc2c(F)cc(F)cc2C1 | 23.5 µM (active) |
| C[C@@H]1C[C@H]2[C@@H]3CCC4=CC(=O)C=C[C@]4(C)[C@@]3(F)[C@@H](O)C[C@]2(C)[C@@]1(O)C(=O)CO | 0.0264 µM (active) |
| CCC(c1ccc(O)cc1)C(CC)c1ccc(O)cc1 (configuration not stated) | 4.69 µM (active) |
| CN1CCN(c2ncc(-c3cc(Cl)cc(Cl)c3Cl)c(N)n2)CC1 | 11.8 µM (active) |
| COc1cc(Nc2nc3ccccc3nc2NS(=O)(=O)c2ccc(NC(=O)c3ccc(C)c(OC)c3)cc2)cc(OC)c1 | 20.9 µM (active) |
| O=C(O)c1ccc(O)c2ncc(N3CCOCC3)cc12 | 23.5 µM (active) |

Assay: Quantitative High-Throughput drug screen in 47 multiple myeloma cell lines against the NCATS MIPE library collection: MM1R_ATCC cell viability assay (AID 1918981); further: nearly all actives have a fitted effect of over 35% in size; further: potency means the concentration at half of the fitted maximal effect
Settings: MM1R multiple myeloma cells, CellTiter-Glo viability, 48 h; series mostly up to 45.8 µM
In short: as §1

| Structure (SMILES) | Potency |
| --- | --- |
| CN1CCN2c3ncccc3Cc3ccccc3C2C1 (configuration not stated) | inactive |
| COc1cc2ncnc(Nc3cc(Br)c(O)c(Br)c3)c2cc1OC | 0.0418 µM (active) |
| CS(=O)(=O)c1ccc(C2=C(c3ccccc3)C(=O)OC2)cc1 | inactive |
| CC=C1C2C=C(C)CC1(N)c1ccc(=O)[nH]c1C2 (configuration not stated) | inactive |
| COc1ccc(-c2cc(=O)c3c(O)cc(O[C@@H]4O[C@H](CO[C@@H]5O[C@@H](C)[C@H](O)[C@@H](O)[C@@H]5O)[C@@H](O)[C@H](O)[C@@H]4O)cc3o2)cc1O | inactive |
| Cc1nc2c([nH]1)CCN(C(=O)c1ccc(NC(=O)c3ccccc3-c3ccccc3)cc1)c1ccccc1-2 | inactive |
| COc1c(C)c2c(c(O)c1CC=C(C)CCC(=O)OCCN1CCOCC1)C(=O)OC2 | 11.8 µM (active) |
| O=C(CC12CC3CC(CC(C3)C1)C2)Nc1cccc2nc(NCCNCCO)ccc12 | 20.9 µM (active) |
| CON(C)C(=O)N1N=C(c2cc(F)ccc2F)S[C@]1(CCCN)c1ccccc1 | inactive |
| CC(=O)N1CCN(c2ccc(OCc3nn(C)c(C)c3-c3cccc4c(CCCOc5cc(C)c(Cl)c(C)c5)c(C(=O)O)n(Cc5cccnc5)c34)cc2)CC1 | 20.9 µM (active) |
| CC(C)CN(C[C@H](O)[C@H](Cc1ccccc1)NC(=O)O[C@H]1CCOC1)S(=O)(=O)c1ccc(N)cc1 | 16.6 µM (active) |
| O=c1[nH]c(=O)n([C@H]2C[C@@H](O)[C@@H](CO)O2)cc1I | 6.62 µM (active) |
| Cc1cn([C@@H]2C[C@@H](O)[C@H](CO)O2)c(=O)[nH]c1=O | inactive |
| Cc1ccc2c(c1)c1c(n2CCc2ccc(C)nc2)CCN(C)C1 | inactive |
| CCC(=C(CC)c1ccc(O)cc1)c1ccc(O)cc1 | 14.8 µM (active) |
| O=C(c1ccc(F)c(F)c1Nc1ccc(I)cc1F)N1CC(O)([C@H]2CCCCN2)C1 | 23.5 µM (active) |
| CCc1cc(-c2n[nH]c(C)c2-c2ccc3c(c2)OCCO3)c(O)cc1O | 6.62 µM (active) |
| NCc1c[nH]c(=S)n1[C@H]1CCc2c(F)cc(F)cc2C1 | 16.6 µM (active) |
| C[C@@H]1C[C@H]2[C@@H]3CCC4=CC(=O)C=C[C@]4(C)[C@@]3(F)[C@@H](O)C[C@]2(C)[C@@]1(O)C(=O)CO | inactive |
| Nc1ccn([C@@H]2O[C@H](CO)[C@@H](O)[C@H]2O)c(=O)n1 | 0.0526 µM (active) |
| CN1CCN(c2ncc(-c3cc(Cl)cc(Cl)c3Cl)c(N)n2)CC1 | inactive |
| O=C1C(CCC(O)c2ccc(F)cc2)C(c2ccc(O)cc2)N1c1ccc(F)cc1 (configuration not stated) | inactive |
| COC(=O)[C@H](c1ccccc1Cl)N1CCc2sccc2C1 | inactive |
| C=C1c2cccc(O)c2C(O)=C2C(=O)[C@@]3(O)C(O)=C(C(N)=O)C(=O)[C@@H](N(C)C)[C@@H]3[C@@H](O)[C@H]12 | 20.9 µM (active) |
| CC1=C(C(=O)Nc2cc3cn[nH]c3cc2F)C(c2ccc(C(F)(F)F)cc2)CC(=O)N1 (configuration not stated) | inactive |
| OC[C@H]1O[C@@H](Oc2ccc(O)cc2)[C@H](O)[C@@H](O)[C@H]1O | inactive |
| C[C@@H](O)[C@H]1C(=O)N2C(C(=O)OCOC(=O)C(C)(C)C)=C(SC3CN(C4=NCCS4)C3)[C@H](C)[C@H]12 | 16.6 µM (active) |
